# Experimental data: PubChem BioAssay (Tox21)
# Values without a mark were called inactive. Calls follow the shape of the dose curve; as a rule, active = well fitted activation curve with a large enough effect in the repeat runs; inconclusive = weak or mixed curves; inactive = flat fitted curve, though single readings scatter.
# Assay: Caspase-3/7 induction in CHO-K1 cells by small molecules, qHTS assay (AID 1346980); also: nearly all actives have a fitted effect of over 15% in size
# Settings: CHO-K1 caspase-3/7 induction, Caspase-Glo luminescence, 17 h; series mostly up to 92.4 µM; caspase-3/7 activation: at the top concentration
# Source text: National Center for Advancing Translational Sciences [NCATS]
# NIH Chemical Genomics Center [NCGC]
# U.S. Environmental Protection Agency [EPA]
# National Institutes of Environmental Health Sciences [NIEHS]
# National Toxicology Program [NTP]
# Apoptosis is a process of programmed cell death and plays a central role in the development of multicellular organisms. It is a highly regulated process and induces cell death by activating caspases, which are the members of cysteine aspartic acid-specific protease (caspase) family. Caspases involved in apoptosis are classified by their mechanism of action as initiator caspases (caspase-2, -8, -9 and -10) and executioner caspases (caspase-3, -6, and -7). Inhibition of apoptosis results in number of cancers, autoimmune diseases, inflammatory diseases and viral infection. To identify small molecule compounds that induce apoptosis, a homogeneous, luminescent Caspase-Glo 3/7 assay was used. Wild type CHO-K1 cells were used to screen Tox21 libraries for identifying caspase-3/7 activity inducers.
# CHO-K1 cells were dispensed at 1,500 per well in 5uL of culture medium into white solid bottom 1536-well plates (Corning Life Sciences, Corning, NY) using a Multidrop Combi (Thermo Scientific, Waltham, MA) dispenser. The assay plates were incubated at 37 C and 5% CO2 for 5hr, and then 23nL of compounds dissolved in DMSO and positive control were transferred using a Pintool station (Wako, San Diego, CA). The assay plates were incubated at 37C and 5% CO2 for 17hr. For caspase-3/7 activity read, 4uL of Caspase-Glo 3/7 reagent (Promega Corporation, Madison, WI) was added to each well of the assay plates using Flying Reagent Dispenser (FRD, Aurora Discovery, San Diego, CA) and incubated the assay plates at room temperature for 30min. The luminescence signal was quantified using a ViewLux plate reader (Perkin Elmer, Shelton, CT).
# % is scaled to controls: 0 for no effect and ±100 for the full control effect.
row,SMILES,caspase-3/7 activation
1,CCC(=O)O[C@]1(C(=O)COC)[C@@H](C)C[C@H]2[C@@H]3CCC4=CC(=O)C=C[C@]4(C)C3(F)[C@@H](O)C[C@@]21C (stereo not given in full),0.344% [at 42.5 µM]
2,C=C(C)C(=O)OCCCCCCCCCCOC(=O)C(=C)C,0.98%
3,O=C(NC1CCN(CCc2c[nH]c3ccccc23)CC1)c1ccccc1,1.34% [at 42.5 µM]
4,CCOc1ccc(NC(C)=O)cc1N,0.26%
5,CC(Cc1ccccc1)(NC(=O)CN)c1ccccc1 (stereo not given),0.247% [at 42.5 µM]
6,Cc1c(Cl)cccc1[N+](=O)[O-],0.944%
7,CC(=O)Nc1cccc(N)c1,-0.114%
8,CCC(C)CCCC(C)(C)O (stereo not given),-0.183%
9,CC(CC(C#N)(c1ccccc1)C(C)C)N(C)C (stereo not given),0.18% [at 42.5 µM]
10,CCCC1CCOC(C)S1 (stereo not given),-0.274%
11,CC(=O)CC/C=C(\C)CC/C=C(\C)CC/C=C(\C)CCC=C(C)C,-2.13% [at 42.5 µM]
12,CCCCCCC/C=C/C=O,0.253%
13,CC/C=C/CCO,1.29%
14,CC(CN=Cc1ccccc1O)N=Cc1ccccc1O (stereo not given),0.637%
15,O=C(OCCCCCOC(=O)c1ccccc1)c1ccccc1,0.261%
16,O=C(OCCOCCOCCOC(=O)c1ccccc1)c1ccccc1,-1.61%
17,C/C(=C(\CCO)SS/C(CCO)=C(\C)N(C=O)Cc1cnc(C)nc1N)N(C=O)Cc1cnc(C)nc1N,0.0875% [at 42.5 µM]
18,O=P(c1ccccc1)(c1ccccc1)c1ccccc1,-0.866%
19,O=[N+]([O-])c1cccc(I)c1,1.58%
20,CC(=O)c1ccc(Cl)c(Cl)c1Cl,0.703%

row,SMILES,caspase-3/7 activation
1,CCCCCCCCC(=O)OCC(C)OC(=O)CCCCCCCC (stereo not given),-1.24%
2,CCC(=O)O[C@@H]1C[C@H]2CC[C@]1(C)C2(C)C,-0.622%
3,O=C1c2ccccc2C(=O)C1c1ccc2ccccc2n1,-6.74% [at 42.5 µM]
4,O=C(O)c1cccnc1Nc1cccc(C(F)(F)F)c1,-3.67% [at 42.5 µM]
5,O=c1[nH][nH]c2ccccc12,1.78%
6,O=C(O)CNc1ccccc1,-0.643%
7,Cc1ccc(NC(=O)c2ccc(CN3CCN(C)CC3)cc2)cc1Nc1nccc(-c2cccnc2)n1,0.15% [at 42.5 µM]
8,C/C=C1\[C@H]2C=C(C)C[C@]1(N)c1ccc(=O)[nH]c1C2,1.97% [at 42.5 µM]
9,CC(C)Cc1nccs1,-0.0937%
10,Cc1ccc(NC=O)c(C)c1,0.191%
11,C=CC(=O)NC(C)(C)C,-1.21%
12,CCc1ccc(C(=O)C(C)CN2CCCCC2)cc1 (stereo not given),-0.93% [at 42.5 µM]
13,OCC(O)c1ccccc1 (stereo not given),-0.698%
14,c1ccc(-c2ccc(-c3ccccc3)cc2)cc1,-1.92% [at 19 µM]
15,COc1ccc(C(=O)Nc2ccccc2)cc1[N+](=O)[O-],-3.1%
16,Cc1ccc2ccccc2c1[N+](=O)[O-],0.545%
17,CC(=O)OCC(=O)[C@@]1(O)CC[C@H]2[C@@H]3CCC4=CC(=O)C=C[C@]4(C)[C@@]3(F)[C@@H](O)C[C@@]21C,0.277% [at 42.5 µM]
18,Nc1ncnc2c1ncn2[C@@H]1O[C@H](CO)[C@@H](O)[C@H]1O,-1.38% [at 42.5 µM]
19,O=C(C1CCCCC1)N1CC(=O)N2CCCc3ccccc3C2C1 (stereo not given),0.0066% [at 42.5 µM]
20,CC(C)NC(=O)c1ccccc1N,0.315%
